{"source": "PubChem BioAssay (EPA / NIEHS)", "key": {"[1]": {"assay": "IUF_NPC2-5_cell_number_120hr: Cell Number Assessment at 120 hours in the Leibniz Research Institute for Environmental Medicine (IUF) Neural Progenitor Cell Migration and Differentiation Assay (NPC2-5) (AID 2284308)", "procedure,_shortened": "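hNPC spheres, one per well, PDL/laminin, N2 medium, 37C, 5% CO2. Dosing day 0 → half-medium change with fresh compound day 3 → fix 120 h. Readout: Hoechst+ nuclei count, migration area; 7 concentrations plus solvent control.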"}, "[2]": {"assay": "IUF_NPC2-5_viability_120hr: Viability Assessment at 120 hours in the Leibniz Research Institute for Environmental Medicine (IUF) Neural Progenitor Cell Migration and Differentiation Assay (NPC2-5) (AID 2284312)", "procedure,_shortened": "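Human fetal (GW 16-19) neural progenitor spheres of 0.3 mm were plated on poly-D-lysine/laminin in N2 differentiation medium and exposed from day 0 for 120 h, with half-medium refresh at day 3. Viability was read as alamar blue resazurin-to-resorufin fluorescence against DMSO.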"}, "IYD (gene 389434)": {"tested_on": "IYD (gene 389434)", "assay": "CCTE_GLTED_hIYD: CCTE's human Iodotyrosine Deiodinase (xIYD) Inhibition Assay, Great Lakes Toxicology and Ecology Division (GLTED) Lab (AID 2284317; active means hit-call score of the fitted dose curve at least 0.9, where 1 is the maximum;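 further: cell-free human IYD enzyme made in baculovirus insect cells; iodide freed from monoiodotyrosine measured by cerium arsenite color change at 420 nm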)", "procedure,_shortened": "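Deiodination of MIT by insect-cell-produced human IYD is measured after a 3 h incubation with test chemical. Free iodide passes through a Dowex column and accelerates Sandell-Kolthoff Ce4+ reduction, read at 420 nm; run in triplicate.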"}, "[3]": {"assay": "VALA_TUBHUV_Agonist_CellCount: Viability Assessment in the VALA Sciences human Umbilical Vein Endothelial Tubule Formation (TUBHUV) Agonism Assay (AID 2284309; active means hit-call score of the fitted dose curve at least 0.9, where 1 is the maximum)", "procedure,_shortened": "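Viability endpoint by fluorescent imaging of fixed nuclear/CD31-stained HUVEC–HDF co-cultures. Readout is cell count, fitted upward against 0.1% DMSO. Compound exposure was 72 h in 10 ng/ml VEGF, after 3-day co-culture priming.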"}, "[4]": {"assay": "VALA_TUBHUV_Antagonist_CellCount: Viability Assessment in the VALA Sciences human Umbilical Vein Endothelial Tubule Formation (TUBHUV) Antagonism Assay (AID 2284310; active means hit-call score of the fitted dose curve at least 0.9, where 1 is the maximum)", "procedure,_shortened": "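Read-out is imaged cell count after nuclear and CD31 staining, fitted against 0.1% DMSO vehicle. Compounds were added for 3 days, in 10 ng/ml VEGF assay medium, to HUVEC–HDF co-cultures pre-grown 3 days.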"}, "[5]": {"assay": "VALA_MIGHUV2_CellCount: Viability Assessment in the VALA Sciences human Umbilical Vein Endothelial Cell Migration (MIGHUV) Assay, Area of Scratch Wound after Recovery (AID 2284314; active means hit-call score of the fitted dose curve at least 0.9, where 1 is the maximum)", "procedure,_shortened": "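Viability read-out: Hoechst-stained nuclei counted by fluorescence imaging after a 24 h recovery period in fixed, scratched HUVEC plates. Compound was dosed within 30 min of scratching at six concentrations (triplicate); DMSO at 0.1 % served as baseline.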"}, "[6]": {"assay": "CCTE_Mundy_HCI_iCellGluta_NOG_NeuriteLength: CCTE's Neurite Outgrowth Assay in iCellGluta cells for Neurite Length, Mundy Lab (AID 2284318; active means hit-call score of the fitted dose curve at least 0.9, where 1 is the maximum)", "procedure,_shortened": "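Automated high-content imaging of betaIII-tubulin (Alexa Fluor-488) and Hoechst-stained cells gave neurite length, normalized to the DMSO baseline.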"}, "[7]": {"assay": "VALA_TUBIPS_Antagonist_TubuleLength: VALA Sciences human iPS-derived Endothelial Tubule Formation (TUBIPS) Antagonist Assay (AID 2284313; active means hit-call score of the fitted dose curve at least 0.9, where 1 is the maximum)", "procedure,_shortened": "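Tubule length was quantified by high-content imaging of CD31- and nuclear-stained cells, with 0.1% DMSO as neutral and 100 uM suramin as inhibition control. Compounds were applied for 3 days, in 10 ng/ml VEGF, to cultures pre-grown 3 days.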"}, "[8]": {"assay": "VALA_MIGHUV2_Bcatenin: VALA Sciences human Umbilical Vein Endothelial Cell Migration (MIGHUV) Assay, Nuclear Translocation of beta-Catenin after Recovery (AID 2284315; active means hit-call score of the fitted dose curve at least 0.9, where 1 is the maximum)", "description": "VALA_MIGHUV2_BCatenin is a cell-based, multiplexed assay that uses umbilical vein-derived endothelial cells (HUVEC). Measurements were taken 24 hours after chemical dosing in a 96-well plate.VALA_MIGHUV2_Bcatenin is the one of two assay components measured from the VALA_MIGHUV2 assay. It is designed to make measurements of nuclear translocation of CTNB, a form of morphology reporter, as detected with fluorescence intensity signals by HCS Fluorescent Imaging technology.Data from the assay component VALA_MIGHUV2_BCatenin was analyzed at the endpoint, VALA_MIGHUV2_BCatenin, in the positive analysis fitting direction relative to DMSO as the negative control and baseline of activity. Using a type of morphology reporter, gain-of-signal activity can be used to understand developmental effects. To generalize the intended target to other relatable targets, this assay endpoint is annotated to the neurodevelopment intended target family, where the subfamily is migration.\nCells were seeded on 384-well microplates (day-0) at a density of 9000 cells per well for detection of wound area recovery or 4000 cells per well for detection of beta-catenin (CTNB) immunoreactivity and incubated in Endothelial Cell Growth Medium (CAI, San Diego; catalog 211-500). After 24 hours of culture, the HUVEC plates were scratched using a custom scratch head with the Bravo liquid handling system. […]"}, "[9]": {"assay": "VALA_MIGHUV2_WoundArea: VALA Sciences human Umbilical Vein Endothelial Cell Migration (MIGHUV) Assay, Area of Scratch Wound after Recovery (AID 2284316; active means hit-call score of the fitted dose curve at least 0.9, where 1 is the maximum)", "procedure,_shortened": "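Wound-area endpoint read by fluorescence imaging of Hoechst-stained nuclei after a 24 h recovery period following scratch of HUVEC monolayers (9000 cells/well). Chemicals dosed within 30 min post-scratch, triplicate 6-point series, 0.1% DMSO vehicle; Cytochalasin D positive control.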"}}, "note": "Several values for one entry are separate records, joined by “and”; a condition that tells them apart may be missing. Equal values may be shown once. Results filed as inconclusive are left out. Activity calls are given as the source filed them. How the source made its calls, unless noted: active means hit-call score of the fitted dose curve at least 0.9, where 1 is the maximum; inactive means score below 0.9."}
{"smiles": "COP(=O)(NC(C)=O)SC", "note": "(stereo not drawn)", "values": [{"measurement": "outcome", "setting": "[1]", "value": "inactive"}, {"measurement": "outcome", "setting": "[2]", "value": "inactive"}]}
{"smiles": "CCCOCC(=Nc1ccc(Cl)cc1C(F)(F)F)n1ccnc1", "values": [{"measurement": "outcome", "setting": "IYD (gene 389434)", "value": "inactive"}]}
{"smiles": "O=[N+]([O-])c1cc(C(F)(F)F)c(Cl)c([N+](=O)[O-])c1Nc1ncc(C(F)(F)F)cc1Cl", "values": [{"measurement": "AC50", "setting": "[1]", "value": "1.1 µM (active)"}, {"measurement": "outcome", "setting": "[3]", "value": "inactive"}, {"measurement": "outcome", "setting": "[4]", "value": "inactive"}, {"measurement": "AC50", "setting": "[2]", "value": "1.4 µM (active)"}, {"measurement": "outcome", "setting": "[5]", "value": "inactive"}, {"measurement": "AC50", "setting": "[6]", "value": "714 nM (active)"}]}
{"smiles": "S=C1NCCN1", "values": [{"measurement": "outcome", "setting": "[1]", "value": "inactive"}, {"measurement": "outcome", "setting": "[2]", "value": "inactive"}, {"measurement": "outcome", "setting": "[7]", "value": "inactive"}, {"measurement": "outcome", "setting": "[8]", "value": "inactive"}, {"measurement": "outcome", "setting": "[9]", "value": "inactive"}, {"measurement": "outcome", "setting": "[6]", "value": "inactive"}]}
{"smiles": "CC(=NC#N)N(C)Cc1ccc(Cl)nc1", "values": [{"measurement": "outcome", "setting": "[1]", "value": "inactive"}, {"measurement": "outcome", "setting": "[2]", "value": "inactive"}]}
{"smiles": "CCCSP(=O)(OCC)SCCC", "values": [{"measurement": "outcome", "setting": "[1]", "value": "inactive"}, {"measurement": "outcome", "setting": "[2]", "value": "inactive"}, {"measurement": "outcome", "setting": "[6]", "value": "inactive"}]}
{"smiles": "C[N+]1(C)CCCCC1", "values": [{"measurement": "outcome", "setting": "[1]", "value": "inactive"}, {"measurement": "outcome", "setting": "[2]", "value": "inactive"}]}
{"smiles": "COP(=O)(OC)C(O)C(Cl)(Cl)Cl", "note": "(stereo not drawn)", "values": [{"measurement": "outcome", "setting": "[1]", "value": "inactive"}, {"measurement": "outcome", "setting": "[2]", "value": "inactive"}]}
{"smiles": "CC(C)N(C(=O)SCC(Cl)=C(Cl)Cl)C(C)C", "values": [{"measurement": "outcome", "setting": "[1]", "value": "inactive"}, {"measurement": "outcome", "setting": "[2]", "value": "inactive"}, {"measurement": "AC50", "setting": "[6]", "value": "20200 nM (active)"}]}
{"smiles": "CCOP(=S)(OCC)Oc1ccc([N+](=O)[O-])cc1", "values": [{"measurement": "outcome", "setting": "[6]", "value": "inactive"}]}
{"smiles": "CN1COCN(Cc2cnc(Cl)s2)C1=N[N+](=O)[O-]", "values": [{"measurement": "outcome", "setting": "[1]", "value": "inactive"}, {"measurement": "outcome", "setting": "[2]", "value": "inactive"}, {"measurement": "outcome", "setting": "[6]", "value": "inactive"}]}
{"smiles": "CCCCSP(=O)(SCCCC)SCCCC", "values": [{"measurement": "outcome", "setting": "[1]", "value": "inactive"}, {"measurement": "outcome", "setting": "[2]", "value": "inactive"}, {"measurement": "outcome", "setting": "IYD (gene 389434)", "value": "inactive"}, {"measurement": "outcome", "setting": "[6]", "value": "inactive"}]}
{"smiles": "CC[C@H](C)[C@H]1O[C@]2(C=C[C@@H]1C)C[C@@H]1C[C@@H](C/C=C(\\C)[C@@H](O[C@H]3C[C@H](OC)[C@@H](O[C@H]4C[C@H](OC)[C@@H](NC)[C@H](C)O4)[C@H](C)O3)[C@@H](C)/C=C/C=C3\\CO[C@@H]4[C@H](O)C(C)=C[C@@H](C(=O)O1)[C@]34O)O2", "values": [{"measurement": "AC50", "setting": "[1]", "value": "836 nM (active) and 2 µM (active)"}, {"measurement": "AC50", "setting": "[2]", "value": "1.14 µM (active) and 2.1 µM (active)"}, {"measurement": "AC50", "setting": "[6]", "value": "811 nM (active)"}]}
